Only some compounds are listed: those with a hit (about 1.8% of all), similar ones and a draw of the others.
sdo1 growth: restores growth of sdo1-depleted yeast; z-score at 10 µM; 140,000 compounds, 0.21% hits; S. cerevisiae sdo1-depleted JHY4D growth rescue, OD600 30 h; stronger effect = higher value; pdr5 snq2 efflux-pump mutant strain;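 active = z-score above 3 at both the 24 hr and the 30 hr optical density reads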;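 note: z-score against mean and SD of all compound wells on the same plate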
Measles CPE: protection of cells from measles virus; protection (pct of control), % at 4 µM; Measles virus-infected cells, CPE protection, absorbance; 140,000 compounds, 1.5% hits; in the data active = protection mostly above about 24%, no sharp cut-off; inactive = mostly below about 26%
Phagocytosis inh: macrophage phagocytosis inhibition. J774A.1 macrophage IgG-bead phagocytosis, imaging. inhibition, % at 5 µM. 110,000 compounds, 0.07% hits;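 active = inhibition above the mean of the plate negative controls plus 5 SD, cut at about 13% in these data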;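 note: phagocytic index as fraction of beads internalized from green versus red external bead signal; plate controls were DMSO negative control for no effect and cytochalasin-D positive control for full effect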
The depositor's hits bear a star; nt = no result shown.

SMILES	sdo1 growth	Measles CPE	Phagocytosis inh
Cc1ccc(N2C(=O)CC2(C#N)c2ccc(OCc3ccccc3)cc2)cc1 (configuration not stated)	0.1	27	-1
COc1cc(OC)cc(-c2nn[nH]n2)c1	0.34	5	-4
O=C(COC(=O)c1ccccc1Cl)NC(=O)NCc1ccccc1	-0.74	68*	3
O=S(=O)(Nc1nc2ccc(S(=O)(=O)N3CCCCC3)cc2s1)c1ccccc1	0.99	18	0
COc1ccc(C2CC(C(F)(F)F)n3ncc(C(=O)NCC4CCCO4)c3N2)cc1OC (configuration not stated)	0.48	32*	0
O=C(Nc1cccn(Cc2c(Cl)cccc2Cl)c1=O)c1ccc(Cl)cc1Cl	-1.3	4	nt
CCOC(=O)N1CCC(N2C(=O)c3ccccc3C2Nc2ccc(C)cc2)CC1 (configuration not stated)	-1.2	36*	0
O=C(CN(C1CCCCC1)C1CCCCC1)N1CCc2ccccc2C1	-0.62	4	-1
CC1CC(C)(C)NC(=S)N1CCCC(=O)N1CCN(c2ccccc2F)CC1 (configuration not stated)	0.4	22	-5
Nc1nnnn1/N=C/c1ccc(O)cc1	0.98	50*	0
O=[N+]([O-])c1cc(S(=O)(=O)Nc2ccccc2)ccc1NCc1ccccc1	-1.9	37*	nt
O=C1C2CCCN2C(c2ccc(F)cc2)N1c1nccs1 (configuration not stated)	0.49	33*	nt
O=C1N=C2SCCN2/C1=C\c1ccccc1Cl	2.2	3	0
O=C(O)CCCNC(=O)CCCNC(=O)C(c1ccccc1)c1ccccc1	-0.48	9	-3
CCOC(=O)c1c(-c2ccc(OC)cc2)csc1NC(=O)CSc1ncnc2sccc12	1.2	43*	nt
Cc1nnc(SCC(=O)NC(=O)NCc2ccco2)n1Cc1ccccc1	0.18	16	4
O=C(OC(C(=O)NCc1ccc2c(c1)OCO2)c1ccccc1F)c1ccco1 (configuration not stated)	-0.53	3	0
Cc1ccc(-c2[nH]ncc2/C=C(\C#N)C(=O)NC2CCCCC2)cc1	-0.54	70*	4
COc1ccc(CCNC(=O)C2CC2)cc1OC	0.11	46*	0
CCOc1nc(NC2CCCCC2)nc(NC(C)(C)C)n1	-0.6	61*	nt
CC(C)C(C(=O)Nc1sc2c(c1C#N)CCCCC2)N1C(=O)c2ccccc2C1=O (configuration not stated)	-0.25	56*	-1
Cc1ccccc1OCC(=O)Nc1sc(C(=O)Nc2cccc(C)c2C)c(C)c1C#N	-0.04	103*	2
O=C(NNC(=O)C1CC2CCC1C2)c1sc2ccccc2c1Cl (configuration not stated)	-1.3	10	nt
COc1ccc(C2NCCC3(O)CCCCC23)c(OC)c1OC (configuration not stated)	1.4	35*	-1
CCCN(CCC)c1nc2ccccc2n2c(C)nnc12	-1.7	44*	0
SMILES	sdo1 growth	Measles CPE	Phagocytosis inh
Cc1nc(-c2cccnc2)sc1C(=O)Nc1ccc(Cl)cc1	-0.86	33*	nt
O=C(C1CC(c2ccc(F)cc2)=NO1)N1CCc2ccccc2C1 (configuration not stated)	0.85	8	0
O=C(c1ccccc1Sc1ccc([N+](=O)[O-])cc1)N1CCCCC1	0.52	15	-6
CCOC(=O)C1=C(C)N=c2s/c(=C/c3ccccc3)c(=O)n2C1c1ccc(OC)c(OC)c1 (configuration not stated)	-0.37	17	-3
CC(C)c1ccc(-c2c(C#N)c(N)nc(SCC(=O)N3CCCCCC3)c2C#N)cc1	-1.1	13	0
O=S(=O)(Nc1ccc(N2CCCCC2)cc1)c1ccc(F)c(F)c1	-0.58	3	-1
O=C(C1CCC(N2C(=O)C3CC=CCC3C2=O)CC1)N1CCCCC1 (configuration not stated)	0.11	1	4
CC(=O)N(CCCN1CCOCC1)Cc1ccncc1	2.4	57*	0
O=C(CCc1ccc(Oc2cc([N+](=O)[O-])cc([N+](=O)[O-])c2)cc1)N1CCCCCC1	-1.4	6	-8
COc1ccc(Cc2nnc(NC(=O)c3ccco3)s2)cc1	-0.04	1	-1
Cc1ccc(-c2csc3ncnc(SCC(=O)c4ccc5c(c4)OCCO5)c23)cc1	-0.32	7	-3
COc1ccc(-c2ccc(=O)n(CC(=O)NCc3ccco3)n2)cc1	0.45	7	-1
Cc1ccc(C(=O)N/C(=C/c2ccc(F)cc2)C(=O)NCc2ccncc2)cc1	0.29	42	-5
CCN1C(=O)CSc2ccc(C(=O)NCc3ccc(OC)cc3)cc21	0.91	36*	-2
CC(C)c1[nH]nc2c1C(c1cccnc1)C(C#N)=C(N)O2 (configuration not stated)	0.82	44*	1
CC(C)NC(=O)COC(=O)/C=C/c1ccc(F)cc1	1.2	15	-1
COC(=O)[C@H](CC(C)C)NC(=O)NC1CCCc2ccccc21 (some centres not stated)	0.45	5	-1
O=C1C2CCCN2C(=O)N1CCCCN1CCN(CCO)CC1 (configuration not stated)	1.2	10	1
NS(=O)(=O)c1ccc(N/C=C\C(=O)c2cccc3ccccc23)cc1	-0.35	10	-5
O=C(Nc1ncccn1)C1CCCN1S(=O)(=O)c1ccc(Cl)c(Cl)c1 (configuration not stated)	0.81	45*	-2
O=C1CCC/C1=c1\s/c(=C\c2cccnc2)c(=O)n1-c1ccccc1	-1.6	28*	1
CC(=C/c1ccco1)/C=N/NC(=O)CSc1nnc(SCc2ccc(C)cc2)s1	-0.84	3	-11

Bioassay records (PubChem BioAssay)
